The list is not random: actives were taken first. Their share in the collection is about 3%.
UbGFP stabilizer = proteasome inhibitors stabilizing ubiquitin-GFP reporter; Ubiquitin-GFP reporter cells, proteasome inhibition, GFP fluorescence; response scale: untreated = 0%, 10 µM MG-132 = 100%; Potency, µM (series often up to 45.9 µM), for the others: top-dose activation (GFP accumulation), actives largely listed as activators; 67,000 tested, under 10 active; AID 526; active = well fitted activation curve with a large enough effect, not every such curve was filed as active; inconclusive = small, poorly fitted or top-dose-only effect, or another doubt; inactive = no such curve, though single readings can be large or run the other way; note: potency is the fitted concentration of half-maximal effect
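GFP accumulation read-out: laser plate cytometry counting ubiquitin(G76V)-GFP-expressing U2OS cells after 4 hr compound exposure at 37 °C. Titrations spanned 46 uM to 2.9 nM; 0% = basal, 100% = 10 uM MG-132; concentration-response curves fitted.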
HBB splice mod = alters splicing of the hemoglobin beta chain | HBB splicing reporter cell assay, activation; EGFP reporter with mutant IVS2-654 intron; response scale: normalised to 500 nM splice-correcting PNA | Potency, µM (series often up to 46.1 µM), without a hit: at the top dose activation, most hits filed as activators | actives 0.06% (n = 65,000); note: potency is the fitted concentration of half-maximal effect; 0% is about no effect
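Compounds were applied for 2 days to HeLa EGFP-654 cells, 500/well in Optimem with 2% FCS. The reporter's EGFP is disrupted by mis-splicing of beta-globin intron IVS2-654. Readout: summed well GFP fluorescence from 488 nm laser scanning; reference was 500 nM antisense […] 654 PNA.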
TSHR ag = TSH receptor (human) agonism; P16473; HEK293-CNG-TSHR cells (CNG channel as cAMP sensor), membrane potential dye, cAMP; Potency, µM (top dose mostly 57.1 µM), for inactives: top-dose activation, hits mostly activators; actives 0.48% (n = 73,000); AID 926; active = well fitted activation curve with a large enough effect in the main read-out, with a control signal flat, not every such curve was filed as active; inconclusive = small, poorly fitted or top-dose-only effect, or a change in a side signal; inactive = no such curve, though single readings can be large or run the other way; % of control where 0% means no effect;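 note: the control signal comes from parental cells without the receptor; potency is the fitted concentration of half-maximal effect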
Target sequence (P16473 whole entry, looked up): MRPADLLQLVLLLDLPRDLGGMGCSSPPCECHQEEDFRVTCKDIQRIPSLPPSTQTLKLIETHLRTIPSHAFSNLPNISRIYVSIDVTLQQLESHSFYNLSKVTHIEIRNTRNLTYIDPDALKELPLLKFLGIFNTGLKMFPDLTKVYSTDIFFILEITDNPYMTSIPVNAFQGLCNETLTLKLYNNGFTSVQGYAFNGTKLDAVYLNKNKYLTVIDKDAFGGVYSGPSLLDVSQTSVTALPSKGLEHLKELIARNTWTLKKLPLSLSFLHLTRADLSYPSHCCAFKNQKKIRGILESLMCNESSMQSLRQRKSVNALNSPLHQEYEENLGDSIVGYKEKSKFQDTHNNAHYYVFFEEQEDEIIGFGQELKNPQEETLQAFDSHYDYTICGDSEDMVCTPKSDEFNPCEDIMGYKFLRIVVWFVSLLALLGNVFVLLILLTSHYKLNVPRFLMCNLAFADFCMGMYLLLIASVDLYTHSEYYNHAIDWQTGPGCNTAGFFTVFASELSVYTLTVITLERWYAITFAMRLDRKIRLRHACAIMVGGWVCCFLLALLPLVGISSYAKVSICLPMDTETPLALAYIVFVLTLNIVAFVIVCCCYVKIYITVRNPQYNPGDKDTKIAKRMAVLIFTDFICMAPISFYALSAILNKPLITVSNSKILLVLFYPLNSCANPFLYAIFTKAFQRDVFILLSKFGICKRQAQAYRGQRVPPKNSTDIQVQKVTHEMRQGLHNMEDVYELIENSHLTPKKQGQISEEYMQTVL
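cAMP rise detected as CNG-channel membrane depolarization by fluorescent dye (emission 590 nm), 30 min after compound, following 60 min dye loading containing 100 uM RO 20-1724 at room temperature. Cells: TSHR/CNG HEK 293, with parental CNG HEK 293 as control.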
GFP derepression = epigenetic modulators derepressing GFP locus in mouse cells; mouse C127i GFP locus derepression, cytometry, 30 h; Potency, µM (doses to about 46.1 µM), inactives show top-dose GFP derepression (activation); actives 0.09% (n = 68,000); note: % of control where 0% means no effect
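Murine C127i mammary cells carrying a silenced, stably integrated CMV-driven GFP reporter were treated with compound for 30 hours at 37 C. After PBS washes, GFP-positive cells were counted by laser-scanning microplate cytometry.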
HEK293 cAMP cs = counter-screen for TSHR agonists: cAMP increase in parental HEK293; Potency, µM (highest dose often 57.1 µM), without a hit: top-dose activation, usual class: activators; parental HEK293 CNG cAMP sensor, membrane potential fluorescence; actives 2.5% (n = 73,000); note: potency is the fitted concentration of half-maximal effect; % of control where 0% means no effect; nearly all actives have a fitted effect of over 55% in size
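Counterscreen for endogenous-receptor signalling: CNG-channel HEK 293 cells report cAMP rise by membrane depolarization. After 60 min dye equilibration with 100 uM RO 20-1724, compounds incubated 30 min before bottom-read fluorescence at 590 nm.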
The depositor's hits bear a star; ? = inconclusive; nt = not tested or not shown; [ ] = another dose, or the depositor's remark. Unless noted, calls come from the whole dose curve; as a rule, active = well fitted curve in the direction sought with a large enough effect; inconclusive = small, poorly fitted or top-dose-only effect, or another doubt; inactive = no such curve, though single readings can be large; an effect the other way counts as inactive or inconclusive.

SMILES	UbGFP stabilizer	HBB splice mod	TSHR ag	GFP derepression	HEK293 cAMP cs
O=C(Nc1sc2c(c1C(=O)NC1CCCCC1)CCC2)c1ccco1	-1.6%	-1.8%	15.8µM*	-2.7%	23.6%
CCCn1c(-c2ccc(F)cc2)nc2c(N3CCN(C)CC3)nc(C)nc21	-8.6%	-1.7%	?	nt	15.8µM*
COC(=O)[C@@]1(Cc2ccc(OC)cc2)[C@H]2c3cc(C(=O)N(C)C)n(Cc4ccc(S(C)(=O)=O)cc4)c3C[C@H]2CN1C(=O)c1ccccc1	nt	-1.7%	?	nt	?
N#CC1=C(SCC(=O)c2ccc(Cl)cc2)NC2=C(C(=O)CCC2)C1c1ccco1 (stereo not given)	nt	nt	nt	10µM*	nt
Nc1ccn([C@H]2O[C@@H](COP(=O)(O)O)[C@@H](O)[C@H]2O)c(=O)n1	6.2%[9.17 µM]	0.8%[9.22 µM]	1.7%[11.4 µM]	2.4%[9.22 µM]	-3.8%[11.4 µM]
COc1cc(OC)cc(C(=O)N(Cc2nc(-c3cccc(C)c3)no2)C(C)C)c1	-3.6%	1.5%	?	0.0%	31.6µM*
COC(=O)[C@@]1(Cc2ccccc2)[C@H]2c3cc(C(=O)N4CCCC4)n(Cc4cc(F)cc5c4OCOC5)c3C[C@H]2CN1C(=O)c1ccccc1	nt	-0.8%	?	nt	2.51µM*
O=c1c2ccccc2nnn1CSc1nnc(COc2ccc(Cl)cc2)n1Cc1ccco1	-16.9%	-1.3%	nt	1.0%	27.3%
COc1cccc(-n2nnnc2SCC(=O)Nc2cccc(C)n2)c1	1.8%	-1.1%	?	3.6%	25.1µM*
O=C(CSc1nnc(C2CCCCC2)n1Cc1ccccc1)NCc1ccco1	-1.9%	0.0%[57.5 µM]	?	2.4%	12.6µM*
O=C1C=C[C@@H](O)[C@H]2[C@@H]3C(=O)N(C[C@@H]4CCCO4)C(=O)[C@@H]3CC[C@H]12	nt	2.0%[9.22 µM]	15.1%[11.4 µM]	nt	0.8%[11.4 µM]
CCCCC=O	nt	-1.4%	?	nt	-30.1%
COC(=O)[C@@]1(Cc2ccc(F)cc2)[C@H]2c3cc(C(=O)N4CCCC4)n(Cc4cc(C)n(C)n4)c3C[C@H]2CN1C(=O)c1ccccc1	nt	-1.8%	?	nt	15.8µM*
COc1ccc(S(=O)(=O)Cc2ccc(C(=O)N3CCN(c4ccc(Cl)cc4)CC3)o2)cc1	-9.2%	-0.6%	20µM*	-3.4%	17.8%
CC(=O)CCc1ccccc1	nt	0.6%	1.5%	nt	18.1%
COC(=O)[C@@]1(Cc2ccc(F)cc2)[C@H]2c3cc(C(=O)N(C)C)n(Cc4ccc(S(C)(=O)=O)cc4)c3C[C@H]2CN1C(=O)c1ccccc1	nt	0.0%	?	nt	?
COc1ccccc1C1C=C(c2ccc(C)cc2)Nc2nnnn21 (stereo not given)	3.1%	2.6%[1.84 µM]	?	0.5%	25.1µM*
CC(C)CNC(=O)CN(C1CCCCC1)S(=O)(=O)c1ccccc1	-1.4%	1.7%	31.6µM*	5.4%	29.0%
Cc1ccc(S(=O)(=O)N2Cc3ccccc3CC2C(=O)Nn2cnnc2)cc1 (stereo not given)	1.1%	-0.5%	-0.6%	6.9%	-0.9%
O=c1[nH][nH]c(=S)c(=O)[nH]1	-6.2%[9.17 µM]	-0.3%[9.22 µM]	?	-3.4%[9.22 µM]	?
COC(=O)c1ccccc1NC(=O)c1ccc(F)cc1	-1.3%	nt	?	0.0%	?
Nc1nc(Sc2ccc([N+](=O)[O-])c3nonc23)c2[nH]cnc2n1	-7.7%[9.17 µM]	3.16µM*	-5.0%[11.4 µM]	?	6.9%[11.4 µM]
C=CCOCC/C=C1/c2ccccc2C(OC)C1C (stereo not given)	nt	-0.9%[9.22 µM]	4.7%[11.4 µM]	nt	0.3%[11.4 µM]
COc1ccc(-c2c3c(=O)n(C)c(=O)n(C)c3cn2-c2cc(OC)ccc2OC)cc1	-2.6%	-2.0%[57.5 µM]	25.1µM*	2.2%	13.6%
